These results are taken from PubChem BioAssay (Tox21).

Results filed as inconclusive are left out. The source made the active and inactive calls. Unless noted, the call rests on the fitted dose curve; in most records, active means well fitted curve in the direction sought with a large enough effect in the repeat runs; inconclusive means weak or mixed curves; inactive means no such curve, though single readings can be large; an effect the other way counts as inactive or inconclusive.

Assay [1] in a line: qHTS assay to identify small molecule agonists of the vitamin D receptor (VDR) signaling pathway - cell viability counter screen (AID 743224). Further: series mostly up to about 63 µM; nearly all actives have a fitted effect of over 50% in size. An outline of the steps:
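VDR-bla cells, 4 h after plating, exposed to compounds for 16 h at 37C; viability then read in the same wells as CellTiter-Glo luminescence after 30 min at room temperature, following the bla FRET read.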
In general terms: qHTS replaces the single test concentration by a dilution series.

Assay [2] can be described thus: qHTS assay to identify small molecule antagonists of the vitamin D receptor (VDR) signaling pathway - cell viability counter screen (AID 743225). Further: nearly all actives have a fitted effect of over 50% in size. An outline of the steps:
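Compounds were pinned onto VDR-bla HEK 293T cells together with 1-alpha,25-dihydroxyvitamin D3 at 3 nM final. After 16 h at 37C and 5% CO2 plus the reporter readout, cell viability was measured by CellTiter-Glo luminescence (30 min, room temperature).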

The nature of assay [3]: qHTS assay to identify small molecule agonists of the NFkB signaling pathway (AID 1159509; active means well fitted curve in the direction sought with a large enough effect in the signal ratio in the repeat runs, not every such curve was filed as active; the % refers to the signal ratio; further: series mostly up to about 61 µM). An outline of the steps:
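After overnight attachment, reporter cells received test compounds, DMSO or positive controls and were incubated 5 hr at 37 C. FRET substrate was then added for 1.5 hr at room temperature before dual-emission fluorescence reading.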

The nature of assay [4]: qHTS assay to identify small molecule agonists of the NFkB signaling pathway - cell viability counter screen (AID 1159515; calls by dose curve; further: series mostly up to about 61 µM; nearly all actives have a fitted effect of over 55% in size). Put shortly:
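NFkB-bla ME-180 cells, 2,000/well, plated overnight at 37 C; compound added for 5 hr at 37 C. Viability read in the same wells as the bla reporter, by CellTiter-Glo luminescence after 30 min at room temperature.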

A short description of assay [5]: qHTS assay to identify small molecule agonists of the endoplasmic reticulum stress response signaling pathway (AID 1159516; active means well fitted activation curve with a large enough effect in the signal ratio in the repeat runs, not every such curve was filed as active; the % refers to the signal ratio). An outline of the steps:
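CellSensor ESRE-bla HeLa cells, 1,500 per well, plated overnight, then exposed to compounds for 5 hr at 37 C. Beta-lactamase reporter read with LiveBLAzer B/G FRET substrate after 2 hr at room temperature, 405 nm excitation, 460 and 530 nm emission.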

Assay [6] can be described thus: qHTS assay to identify small molecule agonists of the endoplasmic reticulum stress response signaling pathway - cell viability counter screen (AID 1159517; calls by dose curve;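 further: HeLa cells carrying an ER stress response element beta-lactamase reporter; series mostly up to about 61 µM; nearly all actives have a fitted effect of over 50% in size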). An outline of the steps: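 Luminescence readout: CellTiter-Glo, 30 min RT, same wells as the ESRE-bla reporter read. HeLa ESRE-bla, 1,500 cells/well, o/n 37 C; cpd 5 hr 37 C/5% CO2.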
Assay [7] is described as follows: qHTS assay to identify small molecule antagonists of the retinoid-related orphan receptor gamma (ROR-gamma) signaling pathway - cell viability counter screen (AID 1159520). Further: nearly all actives have a fitted effect of over 50% in size. Put shortly: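 Tet-on ROR gamma CHO cells (1,000/well) were plated 4 hr, given compounds in DMSO for 2 hr at 37 C, then induced with 1 uM final doxycycline for 16 hr. Viability was read as ATP by CellTiter-Glo luminescence after 30 min.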

Assay [8] deals with Nuclear receptor ROR-gamma (Homo sapiens) (UniProt P51449). Nature of the assay: qHTS assay to identify small molecule antagonists of the retinoid-related orphan receptor gamma (ROR-gamma) signaling pathway (AID 1159521). An outline of the steps: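 Test compounds were applied to Tet-on RORγ CHO cells 2 h ahead of doxycycline hyclate (1 uM final). Luciferase reporter activity was quantified by luminescence after 16 h at 37 C and 5% CO2.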

Assay [9] in a line: qHTS assay to identify small molecule agonists of the AP-1 signaling pathway - cell viability counter screen (AID 1159525; calls by dose curve; further: nearly all actives have a fitted effect of over 55% in size). An outline of the steps: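 ME-180 AP-1-bla, 2500 cells/well, Opti-MEM + 0.5% dialyzed FBS; overnight 37 °C; cpd 15-pt titration, 5 h 37 °C; CellTiter-Glo 30 min RT; luminescence read; normalised to TOAB and DMSO controls.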
Assay [10] in a line: qHTS assay to identify small molecule agonists of the AP-1 signaling pathway (AID 1159526; calls by dose curve).
Assay [11] has as its target Retinoic acid receptor RXR-alpha (Homo sapiens) (UniProt P19793). Nature of the assay: qHTS assay to identify small molecule agonists of the RXR signaling pathway (AID 1159527; calls by dose curve; further: nearly all actives have a fitted effect of over 35% in size). Put shortly: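 Using 9-cis retinoic acid as the reference agonist, chemicals were tested in HEK 293T cells […] for 16 hr; substrate loading lasted 2 hr at room temperature.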

The nature of assay [12]: qHTS assay to identify small molecule agonists of the RXR signaling pathway - cell viability counter screen (AID 1159529). Put shortly: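 Compounds dissolved in DMSO were pinned onto HEK 293T cells carrying a beta-lactamase reporter under RXR-alpha control and incubated 16 hr. Cytotoxicity was then quantified by CellTiter-Glo luminescence.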
The nature of assay [13]: qHTS assay to identify small molecule antagonists of the retinoic acid receptor (RAR) signaling pathway (AID 1159552; further: nearly all actives have a fitted effect of over 50% in size). An outline of the steps: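 Test chemicals and DMSO controls were pin-transferred onto C3RL4 cells a day after seeding; retinol (1 uM final) followed at once. Luminescent reporter output was quantified after 6 hr of co-incubation and 30 min with detection reagent.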

A short description of assay [14]: qHTS assay to identify small molecule agonists of the retinoic acid receptor (RAR) signaling pathway (AID 1159553). Further: potency means the concentration at half of the fitted maximal effect. Put shortly: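 C3RL4 RARE-luciferase cells were seeded at 1,000/well and grown overnight at 37 C, then exposed to compounds for 6 hr at 37 C, 5% CO2. Luciferase reagent was added and luminescence was read after 30 min at room temperature.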
A short description of assay [15]: qHTS assay to identify small molecule antagonists of the estrogen related receptor (ERR) signaling pathway from Tox21 library - cell viability counter screen (AID 1224834). Further: nearly all actives have a fitted effect of over 30% in size. Put shortly:
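ERR reporter cells, 2,000 per well, rested 6 h, then exposed to compound in DMSO for 17.5 hours at 37 C. Viability read as fluorescence after 30 min with CellTiter-Fluor.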

Assay [16] concerns the target Luciferin 4-monooxygenase (Photinus pyralis) (UniProt P08659). Briefly: qHTS assay to identify small molecule inhibitors of firefly luciferase (AID 1224835). Further: nearly all actives have a fitted effect of over 25% in size. Further: potency means the concentration at half of the fitted maximal effect. An outline of the steps:
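Quantitative HTS format; KM concentrations of both substrates. Purified P. pyralis FLuc activity quantified from luminescence images.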

Assay [17] is described as follows: qHTS assay to identify small molecule agonists of the constitutive androstane receptor (CAR) signaling pathway - cell viability counter screen (AID 1224836). Further: series mostly up to about 92 µM; nearly all actives have a fitted effect of over 45% in size. An outline of the steps:
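23 h treatment, 37 C, 5% CO2. Cell line: HepG2 stably expressing hCAR with a CYP2B6-2.2kb construct. Co-treatment: PK11195, 0.75 uM final. Read-out: CellTiter-Fluor fluorescence intensity.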

A short description of assay [18]: qHTS assay to identify small molecule antagonists of the constitutive androstane receptor (CAR) signaling pathway - cell viability counter screen (AID 1224837). Further: series mostly up to about 92 µM; nearly all actives have a fitted effect of over 45% in size. An outline of the steps: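 HepG2 cells stably carrying hCAR and CYP2B6-2.2kb reporter, stimulated with 50 nM CITCO and compounds at 15 concentrations for 23 h at 37 C. Viability measured by CellTiter-Fluor fluorescence.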

The target in assay [19] is Nuclear receptor subfamily 1 group I member 3 (Homo sapiens) (UniProt Q14994). Nature of the assay: qHTS assay to identify small molecule antagonists of the constitutive androstane receptor (CAR) signaling pathway (AID 1224838). Further: nearly all actives have a fitted effect of over 40% in size. An outline of the steps: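 HepG2 cells stably carrying hCAR and a CYP2B6-2.2kb luciferase reporter, seeded 4 hrs before compound (15 concentrations). Stimulated with 50 nM CITCO for 24 hr at 37 C. ONE-Glo luminescence read after 30 min at room temperature.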

Assay [20] is described as follows: qHTS assay to identify small molecule antagonists of the retinoid acid receptor (RAR) signaling pathway - cell viability counter screen (AID 1159551). Further: nearly all actives have a fitted effect of over 35% in size. Put shortly:
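C3RL4 RARE-luciferase cells, 1,000/well, incubated overnight, then dosed with compound plus 1 uM retinol (final). After 6 hr at 37 C, viability read by CellTiter-Glo ATP luminescence following 30 min at room temperature.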

Sequence of Luciferin 4-monooxygenase (Photinus pyralis) (P08659 whole entry, looked up): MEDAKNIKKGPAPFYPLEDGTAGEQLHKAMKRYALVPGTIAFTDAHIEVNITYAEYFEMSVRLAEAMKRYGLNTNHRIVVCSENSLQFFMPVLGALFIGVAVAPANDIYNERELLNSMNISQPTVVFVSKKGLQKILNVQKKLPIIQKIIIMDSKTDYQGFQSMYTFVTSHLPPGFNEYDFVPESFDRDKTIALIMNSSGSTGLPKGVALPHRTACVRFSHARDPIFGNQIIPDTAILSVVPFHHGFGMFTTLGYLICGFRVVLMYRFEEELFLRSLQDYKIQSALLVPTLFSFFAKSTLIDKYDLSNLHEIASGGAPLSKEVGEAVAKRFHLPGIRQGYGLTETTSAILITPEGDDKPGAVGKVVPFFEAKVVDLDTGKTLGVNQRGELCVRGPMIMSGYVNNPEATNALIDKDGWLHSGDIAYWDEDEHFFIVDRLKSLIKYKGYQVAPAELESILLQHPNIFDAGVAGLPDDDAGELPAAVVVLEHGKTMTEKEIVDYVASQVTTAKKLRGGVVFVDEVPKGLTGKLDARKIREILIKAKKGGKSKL
Sequence of Retinoic acid receptor RXR-alpha (Homo sapiens) (P19793 whole entry, looked up): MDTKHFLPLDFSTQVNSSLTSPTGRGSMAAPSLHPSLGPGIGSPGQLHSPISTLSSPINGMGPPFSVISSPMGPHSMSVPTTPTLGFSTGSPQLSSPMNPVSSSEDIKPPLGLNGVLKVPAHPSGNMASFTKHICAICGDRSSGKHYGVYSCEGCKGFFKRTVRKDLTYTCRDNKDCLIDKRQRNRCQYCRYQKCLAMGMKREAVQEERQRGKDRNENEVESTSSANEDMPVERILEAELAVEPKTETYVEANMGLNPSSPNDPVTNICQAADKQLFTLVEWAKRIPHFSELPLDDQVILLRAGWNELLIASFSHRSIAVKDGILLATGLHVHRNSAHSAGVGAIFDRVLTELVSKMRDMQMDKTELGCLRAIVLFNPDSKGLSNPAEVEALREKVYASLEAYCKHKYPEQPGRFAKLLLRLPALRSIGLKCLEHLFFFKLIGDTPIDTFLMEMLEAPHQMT
Sequence of Nuclear receptor subfamily 1 group I member 3 (Homo sapiens) (Q14994 whole entry, looked up): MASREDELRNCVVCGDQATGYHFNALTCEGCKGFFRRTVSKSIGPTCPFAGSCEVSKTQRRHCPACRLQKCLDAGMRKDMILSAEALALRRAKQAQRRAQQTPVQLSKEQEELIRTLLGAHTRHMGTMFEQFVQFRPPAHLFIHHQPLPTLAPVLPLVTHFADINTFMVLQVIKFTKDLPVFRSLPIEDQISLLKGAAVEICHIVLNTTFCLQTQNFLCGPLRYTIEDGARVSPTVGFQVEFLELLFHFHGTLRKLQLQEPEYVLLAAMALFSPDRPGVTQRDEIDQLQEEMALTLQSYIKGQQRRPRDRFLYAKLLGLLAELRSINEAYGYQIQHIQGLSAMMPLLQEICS

For `OCCN1CCOCC1`, the outcome in [1], in assay [2], in assay [3], in [4], in assay [5] and in assay [6] was inactive. Moreover, the molecule was called inactive in [7], in [8], in assay [9], in assay [10], in assay [12] and in assay [13]. The outcome in assay [15], in [17] and in [18] was inactive. For the same molecule, the Potency entry in assay [11], in [14], in [16] and in assay [19] was “inactive” throughout.
Regarding `CCCCCC(C)O` (centres undefined), the call in assay [1], in assay [3], in assay [4], in assay [5], in [6] and in assay [7] was inactive. The molecule was classed as inactive in assay [8], in [10], in [12], in assay [20], in assay [13] and in [17]. In addition, the call in assay [18] was inactive. Moreover, the Potency entry in assay [11], in [14], in assay [16] and in assay [19] was “inactive” throughout.
With `O=C(Cn1ccnc1[N+](=O)[O-])NCc1ccccc1`, the call in assay [1], in [3], in [4], in assay [5], in [6] and in assay [7] was inactive. The call in assay [10], in assay [12], in assay [20], in assay [13], in assay [15] and in assay [17] was inactive. Also, the call in assay [18] was inactive. The Potency entry in assay [11], in assay [14], in assay [16] and in assay [19] was “inactive” in each case.
As for `CSc1cnccn1`, the molecule was classed as inactive in [1], in [2], in assay [3], in assay [4], in assay [5] and in assay [6]. Besides, the result in assay [7], in [9], in assay [10], in [12], in assay [13] and in assay [15] was inactive. Moreover, the molecule was called inactive in [17] and in assay [18]. Moreover, the Potency entry in assay [11], in [14], in assay [16] and in assay [19] was “inactive” throughout.
`CC(C)CO`: the outcome in assay [1], in [2], in assay [3], in assay [4], in assay [5] and in [6] was inactive. Also, the outcome in [7], in assay [9], in assay [10], in [12], in assay [20] and in assay [13] was inactive. Besides, the molecule was classed as inactive in assay [15], in assay [17] and in assay [18]. In addition, the Potency entry in [11], in assay [16] and in assay [19] was “inactive” each time.
With `OCC1CCC(CO)CC1` (centres undefined), the outcome in assay [1], in assay [2], in assay [3], in [4], in assay [5] and in assay [6] was inactive. The molecule was classed as inactive in assay [7], in assay [8], in [10], in [12], in assay [13] and in assay [17]. For the same molecule, the call in assay [18] was inactive. The Potency entry in assay [11], in assay [14], in assay [16] and in [19] was “inactive” each time.
As to `C=CCCCCCCCC`, the outcome in assay [1], in [2], in assay [3], in [4], in [5] and in [6] was inactive. The call in [7], in [8], in assay [10], in [12], in [20] and in assay [13] was inactive. Besides, the result in assay [15], in assay [17] and in [18] was inactive. In addition, the Potency entry in [11], in assay [16] and in assay [19] was “inactive” throughout.
Take `CCCCCC/C=C/C(=O)OC`: the molecule was called inactive in assay [1], in [3], in assay [4], in assay [5], in [6] and in [7]. The result in [9], in [10], in assay [12], in [13], in [17] and in assay [18] was inactive. The Potency result in [11], in assay [14] and in [16] was “inactive” throughout.
With `CC(Oc1cc(Cl)ccc1Cl)C(=O)O` (centres undefined), the molecule was classed as inactive in assay [1], in assay [2], in assay [3], in [4], in [5] and in assay [6]. In addition, the molecule was called inactive in assay [7], in [8], in assay [10], in [12], in [20] and in [13]. In addition, the call in assay [15], in assay [17] and in assay [18] was inactive. Moreover, the Potency entry in assay [11], in assay [16] and in assay [19] was “inactive” each time.
Regarding `CC(C)=CCC[C@@](C)(O)[C@H]1CC=C(C)CC1`, the result in assay [1], in assay [2], in assay [3], in assay [4], in assay [5] and in assay [6] was inactive. Besides, the outcome in [7], in [9], in [10], in [12], in assay [20] and in assay [13] was inactive. For the same molecule, the call in assay [17] and in [18] was inactive. Further, the Potency entry in [11], in assay [14], in [16] and in assay [19] was “inactive” each time.
Regarding `Cc1ccc2c(c1)C(=O)c1ccccc1C2=O`, the molecule was classed as inactive in [1], in assay [2], in assay [3], in [4], in [5] and in assay [6]. The outcome in [7], in [9], in assay [10], in assay [12], in assay [20] and in [13] was inactive. Further, the outcome in assay [15], in assay [17] and in [18] was inactive. For the same molecule, the Potency entry in assay [11] and in assay [19] was “inactive” in each case. Besides, the Potency in assay [14] was 4.31 µM (active); in assay [16], 14.1 µM (active).
